Measured values reported in PubChem BioAssay.
Active and inactive are the calls of the source. Unless noted, how the calls were made is not given here.

Columns and labels:
[1] = system: Wnt5a (protein binding on small-molecule microarray); experiment: small molecules binding Wnt5a protein – biophysical, small-molecule microarray, 635/667 nm fluorescence, primary screen (AID 1142); conditions: 635 nm fluorescence, higher = more signal;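 further: fluorescence read at 667 nm with signal to noise per printed feature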
[2] = ATP-based viability of Huh7 replicon cells – cell-based, CellTiter-Glo luminescence, basal, 48 h, cytotoxicity control for HCV replication inhibitor project, primary screen (AID 1143); conditions: higher = more signal, called active from +8 up or from −8 down;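 further: Huh7 hepatoma cells carrying a hepatitis C replication reporter with no stimulus; test concentration not given here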
[3] = Pseudomonas biofilm growth suppression – PAO1 strain, BacTiter-Glo luminescence, LB-PBS, primary screen (AID 1144); conditions: P. aeruginosa PAO1 biofilm, 12 h, higher = more signal
[4] = basal CRE-LacZ reporter activity in PC12 – cell-based, unstimulated, primary screen (AID 1145); conditions: no forskolin, luminescence, 4.5 h, higher = more signal, called active from +8 up or from −8 down
[5] = forskolin-driven CRE-LacZ activity in PC12 – cell-based, CRE-LacZ reporter, forskolin-stimulated, primary screen (AID 1146); conditions: luminescence, 4.5 h, higher = more signal, called active from +8 up or from −8 down;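 further: PC12 cells with 6xCRE LacZ reporter stimulated by forskolin 10 µM; beta-galactosidase reporter signal reflecting CREB driven transcription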
[6] = target: Streptavidin (Streptomyces avidinii) (UniProt P22629); experiment: compounds binding control protein streptavidin – biophysical, small-molecule microarray, 635/667 nm fluorescence, artefact control for SMM compound annotation, primary screen (AID 1147); conditions: higher = more signal;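 further: signal reflects streptavidin binding to arrayed compounds as a control protein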
Chain of Streptavidin (Streptomyces avidinii) (P22629 whole entry, looked up): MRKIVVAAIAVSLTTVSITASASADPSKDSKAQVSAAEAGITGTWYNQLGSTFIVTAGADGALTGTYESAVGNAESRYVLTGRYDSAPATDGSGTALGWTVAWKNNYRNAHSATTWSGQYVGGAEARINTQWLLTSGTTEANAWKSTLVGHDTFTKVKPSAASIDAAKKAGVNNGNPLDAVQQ

[7] = probe aInhba binding on compound microarray – biochemical, small-molecule microarray, 635/667 nm fluorescence, primary screen (AID 1148); conditions: higher = more signal;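 further: score merges 667nm spot fluorescence with signal-to-noise for antibody binding to printed compounds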
[8] = target: Torsin-1A (Homo sapiens) (UniProt O14656); experiment: TOR1A wild-type binding on microarray – cell lysate, small-molecule microarray, lysate, 635/667 nm, primary screen (AID 1149); conditions: COS7 hTOR1A-WT lysate, 635 nm fluorescence, higher = more signal
Chain of Torsin-1A (Homo sapiens) (O14656 whole entry, looked up): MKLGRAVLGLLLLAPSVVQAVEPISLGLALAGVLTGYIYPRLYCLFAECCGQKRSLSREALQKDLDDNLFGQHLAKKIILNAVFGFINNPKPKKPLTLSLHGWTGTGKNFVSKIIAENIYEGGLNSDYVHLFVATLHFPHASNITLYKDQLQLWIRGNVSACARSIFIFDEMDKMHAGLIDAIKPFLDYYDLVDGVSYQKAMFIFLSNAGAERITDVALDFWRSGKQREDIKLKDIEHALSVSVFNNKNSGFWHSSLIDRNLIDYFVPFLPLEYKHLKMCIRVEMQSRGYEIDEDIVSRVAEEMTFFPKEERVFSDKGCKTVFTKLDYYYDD

[9] = target: Torsin-1A (Homo sapiens) (UniProt O14656); experiment: torsin A mutant lysate binding on microarrays – cell lysate, small-molecule microarray, COS7 lysate, 635/667 nm fluorescence, primary screen (AID 1150); conditions: COS7 hTOR1A mutant lysate, 635 nm fluorescence, higher = more signal;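 further: score pools 667 nm emission and signal to noise measuring lysate protein binding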
[10] = system: Sonic hedgehog protein (Shh); experiment: Sonic hedgehog microarray binding compounds – biochemical, small-molecule microarray, 635/667 nm fluorescence, primary screen (AID 1151); conditions: 635 nm fluorescence, higher = more signal;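 further: Shh protein binding to compounds spotted on small-molecule microarray slides; score combines spot fluorescence intensity with signal-to-noise across triplicate slides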

Structure (SMILES)	composite z-score [1]	z-score [2]	z-score [3]	z-score [4]	z-score [5]	composite z-score [6]	composite z-score [7]	composite z-score [8]	composite z-score [9]	composite z-score [10]
CCN1C(=O)[C@H]2[C@H]3[C@H](O)[C@H](O)CC(=NOCC(C)C)[C@H]3CC[C@H]2C1=O	-0.0772	0.306 (inactive)	0.138 (inactive)	-0.202 (inactive)	0.13 (inactive)	0.342	-0.0774	-0.284	0.303	0.599
COc1cccc([C@H]2Oc3ccc(OC)cc3C(=NOCC[C@@H]3C=C[C@H](OC(C)=O)[C@@H](COC(C)=O)O3)[C@@H]2O)c1	0.0377	-0.0868 (inactive)	1.43 (inactive)	5.08 (inactive)	0.497 (inactive)	-0.112	-0.154	0.186	0.273	0.509
CCOC(=O)CCN1C(=O)[C@H]2[C@H]3[C@H](O)[C@H](O)CC(=NOCC(C)C)[C@@H]3CC[C@H]2C1=O	0.0707	-1.76 (inactive)	-0.123 (inactive)	0.424 (inactive)	-0.209 (inactive)	-0.483	-0.0986	2.79	2.77	1.1
COc1ccc(COC(=O)NN=C2C[C@@H](O)[C@@H](O)[C@@H]3[C@@H]4C(=O)N(Cc5ccccc5)C(=O)[C@@H]4CC[C@@H]23)cc1	-0.0129	-0.19 (inactive)	0.99 (inactive)	-0.655 (inactive)	0.426 (inactive)	-0.323	0.0785	-0.0532	0.226	0.111
CC(=O)OC[C@H]1O[C@@H](ON=C(C)C)[C@H](OC(C)=O)[C@@H](OC(C)=O)[C@@H]1OC(C)=O	0.47	0.238 (inactive)	-0.291 (inactive)	0.499 (inactive)	0.101 (inactive)	-1.26	-0.0695	0.456	0.188	-0.856
O=C1[C@H]2[C@H]3[C@H](O)[C@H](O)CC(=NOC[C@@H](O)COCc4ccco4)[C@@H]3CC[C@H]2C(=O)N1C1CCCCC1	0.124	-0.234 (inactive)	0.321 (inactive)	3.23 (inactive)	0.148 (inactive)	-0.256	-0.195	3.38	1.25	1.94
COC(=O)CC=C[C@@H](C)[C@@H](C=NOC(C)CN1CCCCc2nc(C)c(C)cc21)NS(=O)(=O)c1ccc(C)cc1 (stereo not given in full)	0.104	0.453 (inactive)	0.89 (inactive)	-0.882 (inactive)	0.877 (inactive)	-0.343	-0.0221	1.05	0.705	0.56
COc1ccc(O[C@H]2C=C[C@@H](C#Cc3ccccc3)O[C@@H]2CO)cc1	-0.0391	-4.1 (inactive)	0.451 (inactive)	0.653 (inactive)	-0.003 (inactive)	0.966	-0.182	-0.0668	-0.0971	0.0864
CCN(CC)CC(O)CN1CCCCc2nc(C)c(C)cc21 (stereo not given)	0.0321	-1.1 (inactive)	-1.67 (inactive)	-0.161 (inactive)	-0.71 (inactive)	0.551	-0.183	0.57	0.029	0.261
CCOC(=O)NN=C1C[C@@H](O)[C@@H](O)[C@@H]2[C@@H]3C(=O)N(C[C@@H]4CCCO4)C(=O)[C@@H]3CC[C@H]12	0.0534	0.587 (inactive)	-0.973 (inactive)	-0.926 (inactive)	-0.0875 (inactive)	-0.319	-0.004	0.715	0.577	0.225
C[C@@H]1CC[C@H]2C(=O)O[C@@H](COc3ccc(C(C)(C)C)cc3)CN2[C@H]1c1ccc(Br)cc1	0.0114	-0.0293 (inactive)	0.0807 (inactive)	0.345 (inactive)	0.213 (inactive)	0.0826	-0.0523	0.159	-0.0416	0.526
CC(=O)OC[C@H]1O[C@H](CC=NOC(C)CN2CCCCc3nc(C)c(C)cc32)C=C[C@@H]1OC(C)=O (stereo not given in full)	0.696	-0.402 (inactive)	0.725 (inactive)	-0.157 (inactive)	0.278 (inactive)	1.87	-0.137	3.43	2.9	1.48
COC(=O)[C@@H]1CC[C@H](C)[C@@H](c2ccc(Br)cc2)N1C[C@H](O)CN=[N+]=[N-]	-0.106	-0.999 (inactive)	-1.5 (inactive)	-0.522 (inactive)	-0.369 (inactive)	0.127	-0.05	0.386	0.827	0.26
CC(=O)OC[C@H]1O[C@H](CC=NOC(C)CN2CCCc3nc(C)c(C)cc32)C=C[C@@H]1OC(C)=O (stereo not given in full)	0.417	0.169 (inactive)	0.649 (inactive)	-0.961 (inactive)	0.0009 (inactive)	-0.0656	-0.0221	1.19	-0.0919	1.1
COc1ccc(OC[C@@H]2CC3[C@@H](c4ccc(Br)cc4)[C@H](C)CC[C@H]3C(=O)O2)cc1 (stereo not given in full)	-0.223	-0.513 (inactive)	-0.12 (inactive)	1.9 (inactive)	-0.462 (inactive)	0.0139	-0.202	0.327	0.832	0.391
